# Measurements published in PubChem BioAssay (NCATS).
# Records with an inconclusive call do not appear. Entries that show only a call come without a potency. The source made the active and inactive calls. Unless noted, the call rests on the fitted dose curve; in most records, active means well fitted curve in the direction sought with a large enough effect; inconclusive means small, poorly fitted or top-dose-only effect, or another doubt; inactive means no such curve, though single readings can be large; an effect the other way counts as inactive or inconclusive.
# What was measured:
# [1] = biological target: Voltage-gated inwardly rectifying potassium channel KCNH2 (Homo sapiens) (UniProt Q12809); experiment: qHTS Assay for Small Molecule Inhibitors of the Human hERG Channel Activity (AID 588834);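 further: top concentration of the series differs between compounds; lower thallium flux fluorescence means stronger hERG block; nearly all actives have a fitted effect of over 50% in size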
# Procedure, shortened: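 Homogeneous FluxOR thallium flux assay using hERG-expressing U2OS cells (BacMam). Compound treatment about 10 minutes preceded stimulation; reduced fluorescence taken as channel block.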
# [2] = S16 Schwann cell viability assay (CellTiter-Glo assay) (AID 624031);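 further: native untransfected S16 rat Schwann cells; cellular ATP luminescence as a viability measure; nearly all actives have a fitted effect of over 70% in size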
# Procedure, shortened: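 Rat S16 Schwann cells without reporter constructs received compound or DMSO for 24 h at 37 °C under 5% CO2. Cellular ATP was then quantified by CellTiter-Glo luminescence, with vehicle wells defined as 0% activity and cell-free wells as reference.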
# [3] = S16 Schwann cell PMP22 intronic element firefly luciferase assay (AID 624032); further: nearly all actives have a fitted effect of over 30% in size
# Procedure, shortened: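 Luciferase reporter of PMP22 intronic-element expression in stably transfected S16 rat Schwann cells, read by ONE-Glo luminescence after 24 h compound exposure at 37 C. Activity scaled between DMSO (0%) and positive-control PTC124; concentration-effect curves quality-classified.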
# [4] = biological target: Glutaminase kidney isoform, mitochondrial (Homo sapiens) (UniProt O94925); experiment: qHTS for Inhibitors of Glutaminase (GLS): LOPAC Validation (AID 624146);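 further: glutamate product detected by oxidase and peroxidase coupled Amplex red fluorescence gain; nearly all actives have a fitted effect of over 60% in size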
# Procedure, shortened: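 Enzyme dispensed in phosphate buffer (45 mM, pH 8.2, 0.02% Tween-20), compounds pinned in, then 1 mM L-glutamine solution and the glutamate oxidase–HRP–Amplex Red mix added; fluorescence read immediately and again after 30 min at room temperature.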
# [5] = qHTS of Trypanosoma Brucei Inhibitors: LOPAC Validation (AID 624147)
# Procedure, shortened: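 ADP (130 uM final) triggers the TbPYK reaction after compound addition; incubation is 45 min at room temperature. Kinase-Glo Plus is then added and luminescence imaged. Normalized data are fitted to concentration-effect curves.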
# [6] = biological target: Glucagon-like peptide 1 receptor (Homo sapiens) (UniProt P43220); experiment: qHTS of GLP-1 Receptor Agonists: LOPAC Validation (AID 624148);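 further: luminescence from a luciferase reporter switched on by cAMP; higher luminescence signal means agonism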
# Procedure, shortened: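 Agonism scored as increased luciferase luminescence driven by cAMP in HEK293 clones carrying GLP-1R. Cells settled 12 hours, received compound for 4-6 hr at 37 deg C, 5% CO2, and were read after 12 min detection reagent at RT.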
# [7] = qHTS of Nrf2 Activators: LOPAC Validation (AID 624149)
# Procedure, shortened: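 AREc32_Fluc cells, 1000/well, OPTI-MEM + 5% FBS, o/n 37 deg C 5% CO2; compound pin-transfer, 24 hr 37 deg C; Steady-Glo 30 min RT, luminescence read.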
# [8] = HTS Assay for Allosteric Antagonists of the Human D2 Dopamine Receptor: Hit Validation in HTRF (AID 624455)
# Procedure, shortened: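 HTRF read-out; cells stably expressing D1 receptor; hits scored for inhibition of D1-mediated response. Primary screen: calcium flux, force-coupled inducible Hek293 Trex D2 line, antagonism vs EC80 dopamine.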
# [9] = Cytotoxicity counterscreen for NFkB agonists and antagonists (AID 624476); further: potency means the concentration at half of the fitted maximal effect
# [10] = qHTS Assay for Identification of Small Molecule Agonists for NFkB Signaling Pathway. (AID 624478);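 further: compounds tested together with TNF alpha at its EC50 of 10 pM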
# Procedure, shortened: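 Read-out: 460/530 nm emission at 405 nm excitation after 2 h LiveBLAzer loading; ME-180 NFkB-bla reporter cells exposed 5 h at 37 C to compounds with 10 pM TNF alpha final.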
# [11] = qHTS Assay for Identification of Small Molecule Antagonists for NFkB Signaling Pathway. (AID 624479; calls by dose curve;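 further: pathway stimulated with TNF alpha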; further: potency means the concentration at half of the fitted maximal effect)
# [12] = Cell Proliferation Assay against the TMD8 Cell Line (AID 651645); details: TMD8 DLBCL cell line proliferation/viability; at 46.1 µM (top of the series) unless noted;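 further: cells exposed to compound for 48 h before reading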
# Procedure, shortened: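 Cell viability of the ABC DLBCL line TMD8 is measured by CellTiter-Glo luminescence following a 48-hour incubation with compound. Percent activity uses DMSO as 100% and 9.2 uM bortezomib (final) as 0%.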
# [13] = Cell Proliferation Assay against the HBL1 Cell Line (AID 651646); details: HBL1 DLBCL cells; at 46.1 µM (top of the series) unless noted;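 further: cells exposed to compound for 48 h before reading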
# Procedure, shortened: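 CellTiter-Glo luminescence after 48 h compound exposure at 37C gives percent activity, with DMSO as 100% and 9.2 uM bortezomib final as 0%. Cells: 500 log-phase HBL1 per well, RPMI plus 5% FBS.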
# [14] = biological target: Luciferin 4-monooxygenase (Photinus pyralis) (UniProt P08659); experiment: Biochemical firefly luciferase enzyme assay for NPC (AID 624030);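 further: purified P. pyralis luciferase at 10 nM with luciferin and ATP substrate; nearly all actives have a fitted effect of over 70% in size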
# Procedure, shortened: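 Direct inhibition of firefly luciferase enzyme (10 nM final, 50 mM Tris Acetate) assessed by luminescence within 5 minutes. Percent activity scaled between DMSO and PTC124 positive control, with concentration-effect curves classified by fit quality and response.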
# [15] = qHTS assay for small molecule agonists of the antioxidant response element (ARE) signaling pathway (AID 651741; active means well fitted activation curve with a large enough effect in the signal ratio; the % refers to the signal ratio)
# Procedure, shortened: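 Agonist activity is measured as ARE-driven beta-lactamase expression in a stable HepG2 reporter line, using 16 h compound treatment at 37 C and a FRET substrate fluorescence readout after 2 h.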
# [16] = qHTS assay for small molecule activators of the p53 signaling pathway (AID 651743; active means well fitted activation curve with a large enough effect in the signal ratio, not every such curve was filed as active; the % refers to the signal ratio); details: HCT-116 p53RE-bla, beta-lactamase FRET ratio, 16 h; activation: stronger effect = higher value
# Procedure, shortened: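 A beta-lactamase reporter under p53 response element control, stably carried by HCT-116 cells, reported pathway activation. Test compounds were applied for 16 hours at 37 C, and fluorescence was measured 2 hours after adding the B/G FRET substrate.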
# [17] = S16 Schwann cell PMP22 intronic element beta-lactamase assay (AID 624044; calls by dose curve; further: nearly all actives have a fitted effect of over 15% in size)
# Procedure, shortened: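 Beta-lactamase reporter under a PMP22 intronic regulatory element in stable S16 rat Schwann cells; 24 h compound exposure. 460 nm blue signal normalized between DMSO (0%) and potassium clavulanate, with 535 nm FRET tracking viability; curves classed by r2 and response.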
# [18] = Cell Proliferation Assay against the TMD8 Cell Line (Caspase readout at 16 hrs) (AID 651712); further: potency means the concentration at half of the fitted maximal effect
# Procedure, shortened: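 Caspase-Glo luminescence measured apoptosis after a 16 h, 37 C compound exposure of TMD8 cells (500 cells/well, 5% FBS RPMI). DMSO set 0% and bortezomib at 9.2 uM final set 100% activity.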
# [19] = Cell Proliferation Assay against the TMD8 Cell Line (Caspase readout at 8 hrs) (AID 651713)
# Procedure, shortened: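 Apoptosis readout: caspase 3/7 luminescence (Caspase-Glo), 15 min RT. Cells: TMD8, 500/well, RPMI + 5% FBS, no phenol red. Exposure 8 h, 37C. % activity vs DMSO = 0, bortezomib 9.2 uM final = 100.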
# Glutaminase kidney isoform, mitochondrial (Homo sapiens), sequence (O94925 whole entry, looked up, canonical isoform): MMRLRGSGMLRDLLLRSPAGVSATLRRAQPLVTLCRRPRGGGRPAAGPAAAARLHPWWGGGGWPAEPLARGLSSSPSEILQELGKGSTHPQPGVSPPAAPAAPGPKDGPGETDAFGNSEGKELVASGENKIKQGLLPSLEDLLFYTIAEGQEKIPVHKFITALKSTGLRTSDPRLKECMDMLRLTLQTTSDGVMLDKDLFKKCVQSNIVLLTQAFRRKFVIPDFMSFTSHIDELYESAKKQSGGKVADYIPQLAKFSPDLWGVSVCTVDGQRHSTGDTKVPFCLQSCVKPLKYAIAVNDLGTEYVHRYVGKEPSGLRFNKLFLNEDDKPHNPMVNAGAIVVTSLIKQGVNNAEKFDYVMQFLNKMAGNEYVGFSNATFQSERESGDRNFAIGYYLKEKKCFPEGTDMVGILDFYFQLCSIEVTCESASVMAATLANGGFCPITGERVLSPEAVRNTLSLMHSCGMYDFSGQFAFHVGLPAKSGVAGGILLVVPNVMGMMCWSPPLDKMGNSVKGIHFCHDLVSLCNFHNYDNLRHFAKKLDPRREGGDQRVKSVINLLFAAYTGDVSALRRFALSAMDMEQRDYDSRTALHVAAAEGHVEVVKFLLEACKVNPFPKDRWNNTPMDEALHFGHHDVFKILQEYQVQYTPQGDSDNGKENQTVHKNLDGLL
# Luciferin 4-monooxygenase (Photinus pyralis), sequence (P08659 whole entry, looked up): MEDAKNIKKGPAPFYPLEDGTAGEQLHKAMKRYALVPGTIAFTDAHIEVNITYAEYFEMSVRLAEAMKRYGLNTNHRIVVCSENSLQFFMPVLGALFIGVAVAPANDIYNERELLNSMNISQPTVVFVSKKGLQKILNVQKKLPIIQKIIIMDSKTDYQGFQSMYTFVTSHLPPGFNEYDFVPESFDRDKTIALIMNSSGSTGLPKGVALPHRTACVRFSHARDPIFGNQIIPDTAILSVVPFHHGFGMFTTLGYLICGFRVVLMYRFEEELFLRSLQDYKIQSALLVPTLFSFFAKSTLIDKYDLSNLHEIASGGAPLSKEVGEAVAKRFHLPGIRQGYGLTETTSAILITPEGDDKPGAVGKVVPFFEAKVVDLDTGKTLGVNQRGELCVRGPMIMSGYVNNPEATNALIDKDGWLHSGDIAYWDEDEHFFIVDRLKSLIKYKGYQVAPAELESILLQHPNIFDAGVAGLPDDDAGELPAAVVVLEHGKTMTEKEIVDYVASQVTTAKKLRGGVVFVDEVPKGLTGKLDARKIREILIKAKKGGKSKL
# Glucagon-like peptide 1 receptor (Homo sapiens), sequence (P43220 whole entry, looked up): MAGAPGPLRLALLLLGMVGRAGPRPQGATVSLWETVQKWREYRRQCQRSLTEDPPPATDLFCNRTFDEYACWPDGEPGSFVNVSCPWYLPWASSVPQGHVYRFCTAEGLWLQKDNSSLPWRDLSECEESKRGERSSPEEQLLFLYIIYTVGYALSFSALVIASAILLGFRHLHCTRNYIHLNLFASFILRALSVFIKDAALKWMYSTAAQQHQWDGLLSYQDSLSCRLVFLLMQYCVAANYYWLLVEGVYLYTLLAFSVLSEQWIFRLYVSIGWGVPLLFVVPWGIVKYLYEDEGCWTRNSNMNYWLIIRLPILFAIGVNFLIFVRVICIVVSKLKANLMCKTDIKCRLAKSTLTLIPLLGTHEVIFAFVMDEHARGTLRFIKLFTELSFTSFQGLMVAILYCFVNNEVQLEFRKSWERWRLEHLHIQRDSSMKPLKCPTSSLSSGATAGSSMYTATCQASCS
# Voltage-gated inwardly rectifying potassium channel KCNH2 (Homo sapiens), sequence (Q12809 whole entry, looked up): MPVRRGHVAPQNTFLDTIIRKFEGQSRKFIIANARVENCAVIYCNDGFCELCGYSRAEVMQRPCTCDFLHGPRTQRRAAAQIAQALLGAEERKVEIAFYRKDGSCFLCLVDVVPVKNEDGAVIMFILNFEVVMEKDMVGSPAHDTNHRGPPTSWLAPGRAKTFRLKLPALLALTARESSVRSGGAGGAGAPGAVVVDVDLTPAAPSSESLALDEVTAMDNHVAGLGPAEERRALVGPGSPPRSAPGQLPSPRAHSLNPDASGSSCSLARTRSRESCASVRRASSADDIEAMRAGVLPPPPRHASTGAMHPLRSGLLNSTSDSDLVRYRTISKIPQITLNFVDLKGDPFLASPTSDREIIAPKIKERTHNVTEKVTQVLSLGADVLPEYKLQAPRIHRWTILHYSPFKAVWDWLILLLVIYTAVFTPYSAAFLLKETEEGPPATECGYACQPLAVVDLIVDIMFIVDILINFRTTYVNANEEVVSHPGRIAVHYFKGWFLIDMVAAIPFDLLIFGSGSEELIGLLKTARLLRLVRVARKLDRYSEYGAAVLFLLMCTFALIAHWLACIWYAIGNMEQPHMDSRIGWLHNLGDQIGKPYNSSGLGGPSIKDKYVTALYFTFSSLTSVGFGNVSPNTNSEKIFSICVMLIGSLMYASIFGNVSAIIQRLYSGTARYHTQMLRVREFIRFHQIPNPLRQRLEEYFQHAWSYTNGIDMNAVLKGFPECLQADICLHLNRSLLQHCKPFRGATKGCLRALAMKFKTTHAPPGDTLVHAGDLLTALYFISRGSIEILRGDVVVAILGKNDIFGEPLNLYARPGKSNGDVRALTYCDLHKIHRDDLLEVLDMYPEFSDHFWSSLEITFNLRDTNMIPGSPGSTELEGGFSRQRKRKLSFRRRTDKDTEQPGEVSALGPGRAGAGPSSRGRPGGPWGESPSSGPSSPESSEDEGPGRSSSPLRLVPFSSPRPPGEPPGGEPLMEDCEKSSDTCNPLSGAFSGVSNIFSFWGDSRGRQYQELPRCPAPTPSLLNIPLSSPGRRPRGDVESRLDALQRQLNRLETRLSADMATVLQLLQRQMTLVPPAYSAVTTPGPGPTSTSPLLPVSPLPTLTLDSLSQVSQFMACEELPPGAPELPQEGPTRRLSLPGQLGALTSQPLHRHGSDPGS
compound,measurement,setting,value
Cc1oncc1C(=O)Nc1ccc(C(F)(F)F)cc1,Potency,[1],inactive
same,Potency,[2],inactive
same,Potency,[3],inactive
same,outcome,[4],inactive
same,outcome,[5],inactive
same,outcome,[6],inactive
same,outcome,[7],inactive
same,Potency,[8],inactive
same,Potency,[9],inactive
same,outcome,[10],inactive
same,Potency,[11],inactive
same,viability (% of control),[12],54%
same,"viability, percent of control",[13],84%
Cc1ccccc1C(OCCN(C)C)c1ccccc1 (stereo not drawn),Potency,[14],inactive
same,Potency,[2],inactive
same,Potency,[3],inactive
same,outcome,[4],inactive
same,outcome,[5],inactive
same,outcome,[6],inactive
same,outcome,[7],inactive
same,Potency,[8],inactive
same,Potency,[15],inactive
same,activation,[16],-4.64% (inactive)
CCn1cc(C(=O)O)c(=O)c2cc(F)c(N3CCNC(C)C3)c(F)c21 (stereo not drawn),outcome,[4],inactive
same,outcome,[5],inactive
same,outcome,[6],inactive
same,outcome,[7],inactive
same,Potency,[8],inactive
Cc1n[nH]c(C)c1Cc1sc2c(c1C(=O)N1C[C@H](O)CO1)c(=O)n(C)c(=O)n2CC(C)C,Potency,[9],inactive
same,outcome,[10],inactive
same,Potency,[11],inactive
same,viability (% of control),[12],68.3%
same,"viability, percent of control",[13],76%
Cc1ccc(N(CC2=NCCN2)c2cccc(O)c2)cc1,Potency,[14],inactive
same,Potency,[2],inactive
same,Potency,[3],inactive
same,outcome,[17],inactive
same,outcome,[5],inactive
same,outcome,[6],inactive
same,outcome,[7],inactive
same,Potency,[8],inactive
O=c1n(CCCN2CCN(c3cccc(Cl)c3)CC2)nc2ccccn12,Potency,[14],inactive
same,Potency,[2],inactive
same,Potency,[3],inactive
same,outcome,[4],inactive
same,outcome,[5],inactive
same,outcome,[6],inactive
same,outcome,[7],inactive
same,Potency,[8],inactive
CC1(C)SCCN(S(=O)(=O)c2ccc(OCC#CCO)cc2)[C@@H]1C(=O)NO,Potency,[9],inactive
same,outcome,[10],inactive
same,Potency,[11],inactive
same,viability (% of control),[12],84.4%
same,"viability, percent of control",[13],97.2%
same,Potency,[18],inactive
same,Potency,[19],inactive
COc1ccc2c3n(c(=NC(=O)c4cccnc4)nc2c1OC)CCN3,Potency,[9],1.87 µM (active)
same,outcome,[10],inactive
same,Potency,[11],inactive
same,viability (% of control),[12],22.1%
same,"viability, percent of control",[13],39.3%
same,Potency,[18],inactive
O=C1[C@H](Cc2ccc(O)cc2)N2C(=O)CCN(C(=O)NCc3ccccc3)[C@H]2CN1Cc1cccc2ccccc12,Potency,[9],inactive
same,outcome,[10],inactive
same,Potency,[11],inactive
same,viability (% of control),[12],27.3%
same,"viability, percent of control",[13],32.2%
same,Potency,[18],23.5 µM (active)
same,Potency,[19],inactive
CN[C@@H](C)C(=O)N[C@H]1CCCC[C@H]2CC[C@@H](C(=O)N[C@@H](c3ccccc3)c3cn(CCCCc4ccc(CCCCn5cc([C@@H](NC(=O)[C@@H]6CC[C@@H]7CCCC[C@H](NC(=O)[C@H](C)NC)C(=O)N76)c6ccccc6)nn5)cc4)nn3)N2C1=O,Potency,[9],inactive
same,outcome,[10],inactive
same,Potency,[11],inactive
same,viability (% of control),[12],7.59%
same,"viability, percent of control",[13],15.5%
same,Potency,[18],inactive
same,Potency,[19],inactive
COc1cc(Oc2ccnc3cc(OC)c(OC)cc23)ccc1NC(=O)NC(C)c1nccs1 (stereo not drawn),Potency,[9],inactive
same,outcome,[10],inactive
same,Potency,[11],16.8 µM (active)
same,viability (% of control),[12],69%
same,"viability, percent of control",[13],59.4%
C[C@]12CC[C@H](O)CC1=CC[C@@H]1[C@H]2CC[C@]2(C)C(c3cccnc3)=CC[C@H]12,Potency,[9],inactive
same,outcome,[10],inactive
same,Potency,[11],inactive
same,viability (% of control),[12],29.5%
same,"viability, percent of control",[13],52.7%
Cn1c(=O)c(F)c(Nc2ccc(I)cc2F)c2c(=O)n(C[C@@H](O)CO)cnc21,Potency,[9],inactive
same,outcome,[10],inactive
same,Potency,[11],inactive
same,viability (% of control),[12],63.3%
same,"viability, percent of control",[13],38.3%
same,Potency,[18],inactive
CCc1cc(Nc2nccc(-c3c(-c4ccc(OC)c(C(=O)Nc5c(F)cccc5F)c4)nc4ccccn34)n2)c(OC)cc1N1CCC(N2CCN(S(C)(=O)=O)CC2)CC1,Potency,[9],inactive
same,outcome,[10],inactive
same,Potency,[11],inactive
same,viability (% of control),[12],78.7%
same,"viability, percent of control",[13],87.3%
same,Potency,[18],inactive
